Test results taken from publication PMC5540273 (PLoS ONE, 2017).
“And” between values parts separate entries of the source, which are not always exact repeats. Equal entries are not always repeated. Where two headings read alike, the source gives them in different places.

What was measured:
PAK1 = conditions: concentration: 1 μM, replicates: in singlicate, n = 1
PAK2 = conditions: concentration: 1 μM, replicates: in singlicate, n = 1
PAK3 = conditions: concentration: 1 μM, replicates: in singlicate; n = 1
PAK4 = conditions: concentration: 1 μM, replicates: in singlicate; n = 1
PAK6 = conditions: concentration: 1 μM, replicates: in singlicate; n = 1
PAK7 = conditions: concentration: 1 μM, replicates: in singlicate, n = 1
PCTK1 = tested on: T1, PCTK1; conditions: concentration: 1 μM, replicates: in singlicate; n = 1
T1 construct: gene CDK16

PCTK2 = tested on: T2, PCTK2; conditions: concentration: 1 μM, replicates: in singlicate, n = 1
T2 construct: gene CDK17

PCTK3 = tested on: T3, PCTK3; conditions: concentration: 1 μM, replicates: in singlicate, n = 1
T3 construct: gene CDK18

PDGFRA = conditions: concentration: 1 μM, replicates: in singlicate, n = 1
PDGFRB = conditions: concentration: 1 μM, replicates: in singlicate, n = 1
PDPK1 = conditions: concentration: 1 μM, replicates: in singlicate, n = 1
PFTAIRE2 = conditions: concentration: 1 μM, replicates: in singlicate, n = 1
PFTK1 = tested on: T4, PFTK1; conditions: concentration: 1 μM, replicates: in singlicate, n = 1
T4 construct: gene CDK14

PHKG1 = conditions: concentration: 1 μM, replicates: in singlicate; n = 1
PHKG2 = conditions: concentration: 1 μM, replicates: in singlicate, n = 1
PIK3C2B = conditions: concentration: 1 μM, replicates: in singlicate, n = 1
PIK3C2G = conditions: concentration: 1 μM, replicates: in singlicate, n = 1
PIK3CA = conditions: concentration: 1 μM, replicates: in singlicate; n = 1
PIK3CB = conditions: concentration: 1 μM, replicates: in singlicate, n = 1
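Note: KINOMEscan kinase panel screen.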

With c1ccc(-c2ccc3c(-c4ccnc(Nc5ccc6c(c5)OCCO6)n4)cnn3n2)cc1 [GW818941] the “%Inh” value (PAK1) was 6%, the “%Inh” value (PAK2) was 28% and the “%Inh” value (PAK3) was 18%. For the same compound, the “%Inh” value (PAK4) was 0%, the “%Inh” value (PAK6) was 83% and the “%Inh” value (PAK7) was 0%. The “%Inh” value (PCTK1) was 0%, the “%Inh” value (PCTK2) was 7% and the “%Inh” value (PCTK3) was 0%. For the same compound, the “%Inh” value (PDGFRA) was 8%, the “%Inh” value (PDGFRB) was 4% and the “%Inh” value (PDPK1) was 17%. For the same compound, the “%Inh” value (PFTAIRE2) was 5%, the “%Inh” value (PFTK1) was 19% and the “%Inh” value (PHKG1) was 0%. The “%Inh” value (PHKG2) was 0%, the “%Inh” value (PIK3C2B) was 0% and the “%Inh” value (PIK3C2G) was 11%. For the same compound, the “%Inh” value (PIK3CA) was 0% and the “%Inh” value (PIK3CB) was 0%.

With CN1c2ccc(-c3ccc(C(=O)NCCO)cc3)cc2-c2[nH]ncc2S1(=O)=O the “%Inh” value (PAK1) was 12%, the “%Inh” value (PAK2) was 32% and the “%Inh” value (PAK3) was 20%. The “%Inh” value (PAK4) was 35%, the “%Inh” value (PAK6) was 7% and the “%Inh” value (PAK7) was 16%. For the same compound, the “%Inh” value (PCTK1) was 0%, the “%Inh” value (PCTK2) was 28% and the “%Inh” value (PCTK3) was 0%. For the same compound, the “%Inh” value (PDGFRA) was 35%, the “%Inh” value (PDGFRB) was 11% and the “%Inh” value (PDPK1) was 17%. The “%Inh” value (PFTAIRE2) was 0%, the “%Inh” value (PFTK1) was 0% and the “%Inh” value (PHKG1) was 0%. For the same compound, the “%Inh” value (PHKG2) was 41%, the “%Inh” value (PIK3C2B) was 0% and the “%Inh” value (PIK3C2G) was 8%. For the same compound, the “%Inh” value (PIK3CA) was 0% and the “%Inh” value (PIK3CB) was 0%.

For Nc1nc(-c2ccccn2)c(-c2ccnc3ccccc23)s1 [GW548057], the “%Inh” value (PAK1) was 0%, the “%Inh” value (PAK2) was 0% and the “%Inh” value (PAK3) was 0%. For the same compound, the “%Inh” value (PAK4) was 0%, the “%Inh” value (PAK6) was 1% and the “%Inh” value (PAK7) was 26%. The “%Inh” value (PCTK1) was 0%, the “%Inh” value (PCTK2) was 18% and the “%Inh” value (PCTK3) was 16%. For the same compound, the “%Inh” value (PDGFRA) was 1%, the “%Inh” value (PDGFRB) was 23% and the “%Inh” value (PDPK1) was 0%. For the same compound, the “%Inh” value (PFTAIRE2) was 9%, the “%Inh” value (PFTK1) was 29% and the “%Inh” value (PHKG1) was 0%. The “%Inh” value (PHKG2) was 6%, the “%Inh” value (PIK3C2B) was 0% and the “%Inh” value (PIK3C2G) was 0%. The “%Inh” value (PIK3CA) was 7% and the “%Inh” value (PIK3CB) was 14%.

COc1ccc(-c2nc3n(c2-c2ccncc2)CCC3)cc1 [SKF-104493] was tested, and the “%Inh” value (PAK1; 1 µM) was 0% and 27%, the “%Inh” value (PAK2; 1 µM) was 23% and 10% and the “%Inh” value (PAK3) was 0%. For the same compound, the “%Inh” value (PAK4) was 0%, the “%Inh” value (PAK6) was 0% and the “%Inh” value (PAK7; 1 µM) was 0% and 15%. The “%Inh” value (PCTK1) was 0%, the “%Inh” value (PCTK2; 1 µM) was 3% and 0% and the “%Inh” value (PCTK3; 1 µM) was 0% and 28%. For the same compound, the “%Inh” value (PDGFRA; 1 µM) was 25% and 3%, the “%Inh” value (PDGFRB; 1 µM) was 5% and 23% and the “%Inh” value (PDPK1; 1 µM) was 21% and 0%. For the same compound, the “%Inh” value (PFTAIRE2; 1 µM) was 29% and 9%, the “%Inh” value (PFTK1; 1 µM) was 0% and 34% and the “%Inh” value (PHKG1) was 0%. The “%Inh” value (PHKG2; 1 µM) was 0% and 20%, the “%Inh” value (PIK3C2B; 1 µM) was 13% and 0% and the “%Inh” value (PIK3C2G; 1 µM) was 19% and 0%. For the same compound, the “%Inh” value (PIK3CA) was 0% and the “%Inh” value (PIK3CB; 1 µM) was 19% and 0%.

With Cn1cc(-c2ccc3c(c2)CCN3C(=O)Cc2cccc(C(F)(F)F)c2)c2c(N)ncnc21 [GSK2606414] the “%Inh” value (PAK1) was 0%, the “%Inh” value (PAK2) was 0% and the “%Inh” value (PAK3) was 25%. The “%Inh” value (PAK4) was 0%, the “%Inh” value (PAK6) was 0% and the “%Inh” value (PAK7) was 0%. The “%Inh” value (PCTK1) was 4%, the “%Inh” value (PCTK2) was 0% and the “%Inh” value (PCTK3) was 0%. The “%Inh” value (PDGFRA) was 38%, the “%Inh” value (PDGFRB) was 55% and the “%Inh” value (PDPK1) was 6%. For the same compound, the “%Inh” value (PFTAIRE2) was 18%, the “%Inh” value (PFTK1) was 0% and the “%Inh” value (PHKG1) was 6%. The “%Inh” value (PHKG2) was 0%, the “%Inh” value (PIK3C2B) was 0% and the “%Inh” value (PIK3C2G) was 2%. The “%Inh” value (PIK3CA) was 0% and the “%Inh” value (PIK3CB) was 0%.

Cl.O=S(=O)(c1cccc(F)c1)c1ccc(Nc2ncnc3cc(Br)sc23)cc1Cl [GSK306886] was tested, and the “%Inh” value (PAK1) was 1%, the “%Inh” value (PAK2) was 0% and the “%Inh” value (PAK3) was 0%. The “%Inh” value (PAK4) was 1%, the “%Inh” value (PAK6) was 1% and the “%Inh” value (PAK7) was 9%. For the same compound, the “%Inh” value (PCTK1) was 4%, the “%Inh” value (PCTK2) was 10% and the “%Inh” value (PCTK3) was 11%. For the same compound, the “%Inh” value (PDGFRA) was 0%, the “%Inh” value (PDGFRB) was 46% and the “%Inh” value (PDPK1) was 0%. The “%Inh” value (PFTAIRE2) was 24%, the “%Inh” value (PFTK1) was 21% and the “%Inh” value (PHKG1) was 0%. The “%Inh” value (PHKG2) was 0%, the “%Inh” value (PIK3C2B) was 28% and the “%Inh” value (PIK3C2G) was 0%. The “%Inh” value (PIK3CA) was 0% and the “%Inh” value (PIK3CB) was 0%.

With Nc1nc(-c2ccc3c(N)n[nH]c3c2)cc(N2CCCCC2)n1 [GSK2228768] the “%Inh” value (PAK1) was 2%, the “%Inh” value (PAK2) was 20% and the “%Inh” value (PAK3) was 6%. For the same compound, the “%Inh” value (PAK4) was 0%, the “%Inh” value (PAK6) was 0% and the “%Inh” value (PAK7) was 0%. For the same compound, the “%Inh” value (PCTK1) was 5%, the “%Inh” value (PCTK2) was 0% and the “%Inh” value (PCTK3) was 9%. For the same compound, the “%Inh” value (PDGFRA) was 0%, the “%Inh” value (PDGFRB) was 8% and the “%Inh” value (PDPK1) was 94.6%. For the same compound, the “%Inh” value (PFTAIRE2) was 1%, the “%Inh” value (PFTK1) was 9% and the “%Inh” value (PHKG1) was 0%. For the same compound, the “%Inh” value (PHKG2) was 0%, the “%Inh” value (PIK3C2B) was 0% and the “%Inh” value (PIK3C2G) was 0%. The “%Inh” value (PIK3CA) was 0% and the “%Inh” value (PIK3CB) was 0%.

O=C(CCO)NCCn1ccc2ncnc(Nc3ccc(Oc4cccc(C(F)(F)F)c4)c(Cl)c3)c21 was tested, and the “%Inh” value (PAK1) was 0%, the “%Inh” value (PAK2) was 2% and the “%Inh” value (PAK3) was 28%. The “%Inh” value (PAK4) was 0%, the “%Inh” value (PAK6) was 0% and the “%Inh” value (PAK7) was 0%. For the same compound, the “%Inh” value (PCTK1) was 0%, the “%Inh” value (PCTK2) was 0% and the “%Inh” value (PCTK3) was 0%. For the same compound, the “%Inh” value (PDGFRA) was 0%, the “%Inh” value (PDGFRB) was 0% and the “%Inh” value (PDPK1) was 0%. The “%Inh” value (PFTAIRE2) was 0%, the “%Inh” value (PFTK1) was 19% and the “%Inh” value (PHKG1) was 0%. For the same compound, the “%Inh” value (PHKG2) was 3%, the “%Inh” value (PIK3C2B) was 0% and the “%Inh” value (PIK3C2G) was 0%. The “%Inh” value (PIK3CA) was 0% and the “%Inh” value (PIK3CB) was 0%.

In the case of Fc1cccc(COc2ccc(Nc3ncnc4cc[nH]c34)cc2Cl)c1, the “%Inh” value (PAK1) is reported as 30%, the “%Inh” value (PAK2) is reported as 35% and the “%Inh” value (PAK3) is reported as 10%. For the same compound, the “%Inh” value (PAK4) was 26%, the “%Inh” value (PAK6) was 0% and the “%Inh” value (PAK7) was 22%. For the same compound, the “%Inh” value (PCTK1) was 5%, the “%Inh” value (PCTK2) was 48% and the “%Inh” value (PCTK3) was 10%. For the same compound, the “%Inh” value (PDGFRA) was 22%, the “%Inh” value (PDGFRB) was 25% and the “%Inh” value (PDPK1) was 4%. The “%Inh” value (PFTAIRE2) was 17%, the “%Inh” value (PFTK1) was 12% and the “%Inh” value (PHKG1) was 0%. For the same compound, the “%Inh” value (PHKG2) was 7%, the “%Inh” value (PIK3C2B) was 32% and the “%Inh” value (PIK3C2G) was 17%. For the same compound, the “%Inh” value (PIK3CA) was 0% and the “%Inh” value (PIK3CB) was 32%.
